# Only some compounds are listed: those with a hit (about 13% of all), similar ones and a draw of the others.
# HCV inhibitor – inhibitors of hepatitis C virus infection; Huh7.5.1 HCVcc-Cre infection, luciferase reporter, 44 h; Potency, µM (series often up to 41.8 µM), without a hit: at the highest dose activity change, negative = inhibition, hits mostly inhibitors; 3.4% of 340,000 active; AID 651820; note: potency is the fitted concentration of half-maximal effect
#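 Cells (1,000/well) were plated 4 h before compound, then infected with HCVcc-Cre virus (~0.5 moi). After 44 h further culture, infection was read as luciferase luminescence following a 15 min substrate incubation at room temperature.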
# Pf growth 48h – P. falciparum growth inhibition at 48 hours (one generation) | AID 504832 | Potency, µM (highest dose often 28.7 µM), for the others: at the highest dose activity change, negative = inhibition, usual class: inhibitors | P. falciparum luciferase growth in erythrocytes, 48 h | 5.9% of 310,000 active; note: potency is the fitted concentration of half-maximal effect
#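 Luciferase-expressing parasites in RBCs, 2% Hct / 0.1% parasitemia final; RPMI 1640 + 0.5% Albumax; 37 C, 5% CO2, one generation; luminescence read-out, lower signal = inhibition.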
# Pf growth 96h – P. falciparum growth inhibition at 96 hour, primary screen for plastid delayed-death inhibitors. AID 504834. P. falciparum luciferase reporter growth, 96 h. 6.9% of 320,000 active. Potency, µM (top dose mostly 28.7 µM), without a hit: at the top dose activity change, negative = inhibition, most hits filed as inhibitors; note: potency is the fitted concentration of half-maximal effect
#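 Two-generation exposure (96 h) targets delayed-death phenotype. Reporter parasites carrying integrated firefly luciferase, in red cells at 2% hematocrit and 0.05% parasitemia final, kept at 37 C, 5% CO2; luminescence loss indicates inhibition.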
# HCMV inh – inhibitors of human cytomegalovirus; activity change, negative = inhibition, % at 57.5 µM; HFF cells, HCMV-luciferase reporter, 72 h; active compounds read low; 4.5% of 410,000 active; in the data active = activity change below about -60%; inconclusive = no clear call, values can overlap the other calls; inactive = above about -39%
#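 Cell-based, HFFs, 1000 cells/well, 16 h 37C; cpds in DMSO + HCMV-luc, MOI 1 PFU/cell; 72 h 37C; OneGlo luminescence after 5 min RT; norm. to buffer vs Salinomycin 10uM.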
# * marks the source's active call; other numbers are inactive results; u = inconclusive; x = no result shown. Unless noted, calls come from the whole dose curve; as a rule, active = well fitted inhibition curve with a large enough effect; inconclusive = small, poorly fitted or top-dose-only effect, or another doubt; inactive = no such curve, though single readings can be large or run the other way. % is set by controls: 0 for no effect and ±100 for the full control effect.
SMILES,HCV inhibitor,Pf growth 48h,Pf growth 96h,HCMV inh
CCCCn1c(=O)c2c(c3ccccc31)OCC(=O)N2,x,25.6%,-15.0%,x
Cc1ccc(-n2c(SCCN)nnc2-c2cccc(C)c2)cc1,u,10.4µM*,u,-36.6
CC(C)(C)n1nnnc1C(c1cccs1)N(Cc1cccnc1)Cc1ccccc1Cl (centres undefined),10µM*,2.94µM*,110.3%,-19.6
Cc1ccc(NC(=O)C2CCN(C(=O)c3cnn(-c4ccccc4)c3-n3cccc3)CC2)cc1,x,x,x,-16.0
O=C1c2oc3ccccc3c(=O)c2C(c2cccc(O)c2)N1Cc1ccc(F)cc1 (centres undefined),x,x,x,4.4
Cc1cc(C)cc(NC(=O)CSc2nnc(-c3ccc(S(=O)(=O)N4CCCC4)cc3)o2)c1,-13.0%,u,5.22µM*,-11.2
CCCCCn1c(=O)c(Cc2ccccc2)c(O)c2ccccc21,3.5%,2.3%,7.8%,-13.6
COc1ccc(-c2cccc(-c3cc(=O)oc4cc(OC)cc(OC)c34)c2)cc1,u,x,x,-73.2*
CCn1c(C)cc(/C=C2/SC(=O)N(C(C)C(=O)OC)C2=O)c1C (centres undefined),u,53.4%,111.4%,-12.7
CCOc1ccc(-c2c(C(=O)N/N=C/c3ccc(C)cc3)nnn2-c2nonc2N)cc1,u,u,-10.9%,u
CC(C)n1ncc2c(C(=O)Nc3ccc(S(C)(=O)=O)cc3)cc(C3CC3)nc21,5.62µM*,u,u,3.2
CC(C)C[C@H]1CN=C(Nc2ccccc2)N1CCCC1CCCC1,u,u,11.7µM*,-70.0*
O=C(Cn1ncc2c(=O)oc3ccccc3c21)NCCC1=CCCCC1,-6.9%,-7.6%,9.28µM*,-21.4
NS(=O)(=O)c1ccc(CCNC(=O)/C=C/c2cccc([N+](=O)[O-])c2)cc1,-15.4%,-5.2%,21.5%,u
CCN(c1cccc(C)c1)S(=O)(=O)c1ccc2[nH]cc(C(=O)NCCCOC)c(=O)c2c1,x,x,x,-23.5
CCn1nc(C(=O)Nc2ccccc2N2CCCC2)c2ccccc2c1=O,10µM*,u,u,-16.9
CC(=O)N1CC=C2C(C#N)=C(N)C(C#N)(C#N)C(CCc3ccccc3)C2C1 (centres undefined),2.1%,-28.2%,-6.5%,56.3
CCOc1ccc(CCNC(=O)COC(=O)c2nn(C)c(=O)c3ccccc23)cc1OCC,3.2%,2.94µM*,41.0%,-1.5
COc1ccc(C(=O)SC2=NCCS2)cc1OC,11.6%,8.6%,4.2%,57.7
CCOC(=O)Cc1csc(Nc2c(C)n(C)n(-c3ccccc3)c2=O)n1,0.2%,0.2%,-10.6%,-10.6
Cc1c(C(=O)NCC2CCCO2)oc2c(Cl)cccc12 (centres undefined),u,9.3%,42.1%,-29.5
CCN(CC(=O)NCc1cccs1)C(=O)c1ccc(-c2cccc(C(F)(F)F)c2)o1,u,u,9.28µM*,0.5
CCOC(=O)c1ccccc1NS(=O)(=O)c1ccc(N2CCCCS2(=O)=O)cc1,x,x,x,13.4
Cc1noc2ncnc(N3CCCC(C(=O)NC(C)C)C3)c12 (centres undefined),x,x,x,-4.9
Cc1ccc(NC(=O)Nc2cc3c(cc2N2CCCCC2)n(C)c(=O)n3C)cc1Cl,x,x,x,-98.8*
SMILES,HCV inhibitor,Pf growth 48h,Pf growth 96h,HCMV inh
Cc1ccc(CNCc2c(C(=O)O)n(Cc3ccccc3C)c3cc(C)ccc23)cc1,x,x,x,24.6
CCOc1ccccc1NC(=O)C1CCCN(S(=O)(=O)c2ccc(OC)c(C)c2)C1 (centres undefined),u,10.4µM*,x,-23.7
COc1ccc(NS(=O)(=O)c2cccc(NC(=O)NC3CCCCC3)c2)cc1,u,-6.2%,u,-60.0*
Cc1ccc(CCNC(=O)Cn2ncc3c(=O)oc4ccccc4c32)cc1,x,x,x,-1.3
COC(=O)c1ccc(COC(=O)C(CCS(C)(=O)=O)N2C(=O)c3ccccc3C2=O)cc1 (centres undefined),14.6%,-9.1%,6.57µM*,-20.0
CCc1ccccc1NC(=O)CC(c1ccc(F)cc1)N1Cc2ccccc2C1=O (centres undefined),x,x,x,-25.8
CCOc1ccc(N(CC(=O)NCC2CCCO2)C(=O)CCC(=O)Nc2nccs2)cc1 (centres undefined),22.4µM*,4.6%,49.7%,-26.3
Cc1ccc(C)c(N2CCN(C(=O)c3ccc(-c4nc(COc5ccccc5)c(C)o4)cc3)CC2)c1,x,x,x,4.5
CCOC(=O)c1c(S(=O)(=O)N2CCC(C(=O)Nc3ccc(C)cc3C)CC2)c(C)n(C)c1C,x,x,x,1.5
CSc1ccccc1C(=O)NC1CCCN(Cc2ccccc2F)C1 (centres undefined),11.3%,-12.5%,-8.5%,47.1
CC(C)Oc1ccc(C(CCN)C2CCCCC2)cc1 (centres undefined),u,u,u,-98.9*

# Assay outcomes deposited in PubChem by National Center for Advancing Translational Sciences (NCATS).
